Source: PubChem BioAssay AID645 (SRMLSC, 2007)
The whole screen tested about 65,000 compounds, of which about 450 (0.69%) were called active.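 The calls were made as follows: active = HER2 level under 5% of the carrier-only control; inconclusive = no clear call, values can overlap the other calls; inactive = the rest.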 Only a selection was taken, and actives are over-represented in it overall.

These compounds were tested against Receptor tyrosine-protein kinase erbB-2 (Homo sapiens) (UniProt P04626) (assay: reducers of endogenous HER2 protein levels – SKBR-3 cells, AlphaScreen, 66K library, primary screen (AID 645;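 also: 100% = DMSO carrier and 0% = 500 nM PU-H71 HSP90 inhibitor; lower value means stronger loss of Her2 protein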)). Conditions: SKBR-3 HER2 protein level, 18-24 h, at 10 µM, active compounds read low.
Chain of Receptor tyrosine-protein kinase erbB-2 (Homo sapiens) (P04626 whole entry, looked up): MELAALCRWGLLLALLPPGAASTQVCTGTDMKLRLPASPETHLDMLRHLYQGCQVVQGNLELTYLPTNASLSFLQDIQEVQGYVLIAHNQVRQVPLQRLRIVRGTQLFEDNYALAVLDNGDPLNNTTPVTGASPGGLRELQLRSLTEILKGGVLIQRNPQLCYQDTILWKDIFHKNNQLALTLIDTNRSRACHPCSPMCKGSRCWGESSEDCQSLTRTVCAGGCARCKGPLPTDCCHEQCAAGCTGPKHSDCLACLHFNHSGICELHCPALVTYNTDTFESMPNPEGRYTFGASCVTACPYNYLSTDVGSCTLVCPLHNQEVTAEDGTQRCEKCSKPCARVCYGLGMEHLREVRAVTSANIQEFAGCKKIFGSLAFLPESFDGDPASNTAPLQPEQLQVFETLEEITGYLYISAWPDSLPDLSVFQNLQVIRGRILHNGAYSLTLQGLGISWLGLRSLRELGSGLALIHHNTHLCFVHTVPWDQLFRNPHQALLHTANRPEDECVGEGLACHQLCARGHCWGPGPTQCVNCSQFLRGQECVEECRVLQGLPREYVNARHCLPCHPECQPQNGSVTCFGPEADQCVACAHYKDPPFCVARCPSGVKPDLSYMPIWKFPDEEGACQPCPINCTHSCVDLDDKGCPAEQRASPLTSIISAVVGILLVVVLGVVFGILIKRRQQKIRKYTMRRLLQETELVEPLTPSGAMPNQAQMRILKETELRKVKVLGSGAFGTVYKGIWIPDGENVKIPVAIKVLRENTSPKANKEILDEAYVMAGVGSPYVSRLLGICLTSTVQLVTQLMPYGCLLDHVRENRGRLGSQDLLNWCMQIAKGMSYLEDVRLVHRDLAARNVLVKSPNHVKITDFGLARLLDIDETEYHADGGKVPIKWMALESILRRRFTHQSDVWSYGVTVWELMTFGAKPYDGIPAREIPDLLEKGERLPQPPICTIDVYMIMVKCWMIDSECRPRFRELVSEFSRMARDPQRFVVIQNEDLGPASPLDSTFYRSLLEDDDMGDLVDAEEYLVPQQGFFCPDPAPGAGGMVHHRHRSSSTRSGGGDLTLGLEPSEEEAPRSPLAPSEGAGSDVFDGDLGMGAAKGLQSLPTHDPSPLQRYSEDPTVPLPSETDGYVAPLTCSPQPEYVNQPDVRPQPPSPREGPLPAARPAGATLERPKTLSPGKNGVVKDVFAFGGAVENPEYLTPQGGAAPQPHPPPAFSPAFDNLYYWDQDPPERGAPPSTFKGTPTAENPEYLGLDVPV
`CC(=O)N1CN2CN(C(C)=O)CC(C(=O)c3ccc(Br)cc3)(C2)C1` was tested, and the HER2 level % of control was 119% (inactive). `CC(=NCC1CCCO1)c1c(O)n(-c2ccccc2)c(=O)[nH]c1=O` (stereo not given) was tested, and the HER2 level % of control was -16.3% (active). In the case of `CC(=O)c1c(O)n(C2CCCCCC2)c(=O)[nH]c1=O`, the HER2 level % of control is reported as 69.8% (inactive). With `CCC(=NCCCO)c1c(O)n(-c2ccc(OC)cc2)c(=O)[nH]c1=O` the HER2 level % of control was 92.7% (inactive). With `Cc1ccc(Cn2nnnc2CN2CCC(n3nnc4ccccc43)CC2)cc1` the HER2 level % of control was 69.1% (inactive).
